# Results reported in PubChem BioAssay (NCI).
# About 83,000 compounds went through this panel and 20% of them were active in at least one assay; those are over-represented in the sample as a whole.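 96-well plates, one dose, 48 hours. Percent growth reported; active if below 10.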 Activity calls are given as the source filed them.
# Tested on: A498 renal
# Test: NCI-60 one-dose screen, 48 h (100 = growth as untreated, 0 = no growth, -100 = all killed)
# Conditions: 10 µM unless noted
row,Structure (SMILES),growth
1,COc1ccc2c(c1)CC[C@@H]1[C@@H]2CC[C@]2(C)[C@@H](O)C(=O)C[C@@H]12,95.7% (inactive)
2,C[C@@H]1CN(c2nc3c(cc2F)c(=O)c(C(=O)O)cn3C(C)(C)C)C[C@H](C)N1,107% (inactive)
3,NS(=O)(=O)c1ccc(-n2ncc3c(NC4CCCCC4)ncnc32)cc1,106% (inactive)
4,CCOC(=O)C1=CCC(n2cc(C)c(=O)[nH]c2=O)O1 (centres undefined),121% (inactive)
5,O=CNc1ccc2c(c1)Cc1cc([N+](=O)[O-])ccc1-2,39.2% (inactive)
6,CC(=O)[C@H]1CC[C@H]2[C@@H]3C[C@H](C)C4=CC(=O)CC[C@]4(C)[C@H]3C(=O)C[C@]12C,74% (inactive)
7,Cc1ccc2nc(SCC(=O)Nc3ccc(-c4nc5ccccc5s4)c(Cl)c3)[nH]c2c1,105% (inactive)
8,Cc1ccc(C(=O)Cc2ccccc2)c(O)c1,79.3% (inactive)
9,ICCC(c1ccccc1)(c1ccccc1)c1ccccc1,51.7% (inactive)
10,c1ccc(CN=C(NCc2ccccc2)NCc2ccccc2)cc1,84.7% (inactive)
11,Oc1ccc(/C=N/Nc2nc3ccccc3s2)c(O)c1,77.9% (inactive)
12,O=C(CC(C(=O)c1ccccc1)N1CCN(Cc2ccccc2)CC1)c1ccccc1 (centres undefined),74.6% (inactive)
13,CC(NC(N)=S)c1ccccc1 (centres undefined),98.1% (inactive)
14,C[C@]12CCC(=O)C=C1CC[C@H]1[C@@H]3C[C@@H](O)[C@](O)(C(=O)CO)[C@@]3(C)C[C@H](O)[C@@]12F,97.2% (inactive)
15,O=C(Nc1ccc2c(c1)C(=O)c1ccccc1-2)c1ccccc1,66.4% (inactive)
16,COC(=O)C1=CCC(n2cnc3c(N)ncnc32)O1 (centres undefined),116% (inactive)
17,CCN(Cc1cccc(S(=O)(=O)[O-])c1)c1ccc(C(=C2C=CC(=[N+](CC)Cc3cccc(S(=O)(=O)O)c3)C=C2)c2ccccc2S(=O)(=O)O)cc1,134% (inactive)
18,CC(NC(=O)Oc1cccc2ccccc12)c1ccccc1 (centres undefined),106% (inactive)
19,OC(c1cc(-c2cccc(Cl)c2)nc2ccccc12)C1CCCCN1 (centres undefined),56.3% (inactive)
20,O=C(Nc1ccccc1OC(=O)c1ccccc1)c1ccccc1,81.4% (inactive)

row,Structure (SMILES),growth
1,Cc1ccccc1NC(=O)NC(CC(N)=O)c1ccc2c(c1)nc(-c1cccc(Oc3ccc(C(C)(C)C)cc3)c1)n2CCCN1CCCCC1C (centres undefined),69.4% (inactive)
2,O=C(C(=O)c1cc(Br)ccc1O)c1cc(Br)ccc1O,93.5% (inactive)
3,Fc1ccccc1C1c2ccccc2-c2nccn21 (centres undefined),90.9% (inactive)
4,COc1cc(/C=C\C(C)=N\Nc2ccccc2)ccc1O,110% (inactive)
5,COc1cc(/C=N/NC(=O)c2ccc(C(F)(F)F)nc2Nc2ccc(Cl)cc2C)ccc1O,-37.9% (active)
6,O=Cc1ccccc1C(=O)O,109% (inactive)
7,COc1cc(NC(=O)NCc2ccco2)ccc1-c1ccc(NC(=O)NCc2ccco2)cc1OC,65.8% (inactive)
8,COc1cccc(/C=N/Nc2nc3ccccc3s2)c1OC,121% (inactive)
9,O=C(N/N=C/c1ccc(Cl)cc1Cl)c1ccccc1Nc1cccc(C(F)(F)F)c1,-7.44% (active)
10,COc1ccc(NS(=O)(=O)N2CCCCC2)cc1,80% (inactive)
11,O=c1c2ccccc2c2nccn2c2cc(Cl)ccc12,77.9% (inactive)
12,COc1ccc(-c2ccc(O)c(C(=O)/C=C/c3cc(OC)c(OC)c(OC)c3)c2)cc1,124% (inactive)
13,Cn1cnc([N+](=O)[O-])c1Sc1nc(N)nc2nc[nH]c12,43.6% (inactive)
14,Cc1cc(=O)oc2cc(OCCn3c(C)nn(-c4ccc(Cl)cc4)c3=O)ccc12,25.7% (inactive)
15,O=C1C=CC(=O)N1c1ccccn1,95.8% (inactive)
16,CCN(CC)c1ccc(N=C2C=CC(=O)C=C2NC(C)=O)cc1,82.1% (inactive)
17,CC1CN(C2CCCCC2)C(=O)NC1=O (centres undefined),87.9% (inactive)
18,COc1ccc2cc(C3=CC(=O)CCC3)ccc2c1,-87.9% (active)
19,COc1ccc(Cl)cc1Nc1nc(C(F)(F)F)ccc1C(=O)N/N=C/c1c(Cl)cccc1Cl,-21.9% (active)
